Measurements as given in PubChem BioAssay (EPA / NIEHS).
Inconclusive results are not listed. Active and inactive are the calls of the source. How the source made its calls, unless noted: active means hit-call score of the fitted dose curve at least 0.9, where 1 is the maximum; inconclusive means response in the unintended direction; inactive means score below 0.9.

Columns and labels:
[1] = molecular target: Cellular tumor antigen p53 (Homo sapiens) (UniProt P04637); assay: TOX21_p53_BLA_p2_ratio: Tox21 HCT-116 p53 Agonism Beta-lactamase Assay, Ratio, Phase 2 (AID 2283592)
Chain of Cellular tumor antigen p53 (Homo sapiens) (P04637 whole entry, looked up): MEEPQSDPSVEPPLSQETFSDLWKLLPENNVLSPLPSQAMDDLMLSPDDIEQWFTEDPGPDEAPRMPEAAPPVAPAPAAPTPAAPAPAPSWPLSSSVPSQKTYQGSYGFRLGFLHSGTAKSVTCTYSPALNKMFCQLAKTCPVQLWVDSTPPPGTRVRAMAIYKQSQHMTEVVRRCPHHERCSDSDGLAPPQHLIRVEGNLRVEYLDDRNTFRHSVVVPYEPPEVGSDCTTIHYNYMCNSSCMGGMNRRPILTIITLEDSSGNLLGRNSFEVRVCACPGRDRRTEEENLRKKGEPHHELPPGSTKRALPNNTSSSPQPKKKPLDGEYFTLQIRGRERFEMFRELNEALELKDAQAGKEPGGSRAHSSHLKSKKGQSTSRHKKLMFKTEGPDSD
In short: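 First, HCT116 reporter cells settle for 5 h at 37C. Next, DMSO compound solutions are pinned in (217-fold dilution) and left 16 h. Finally, CCF4-AM substrate is loaded 2 h at room temperature and the 460/530 nm ratio read.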

[2] = molecular target: Cellular tumor antigen p53 (Homo sapiens) (UniProt P04637); assay: TOX21_p53_BLA_p3_ratio: Tox21 HCT-116 p53 Agonism Beta-lactamase Assay, Ratio, Phase 3 (AID 2283596)
In short: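 Cells were seeded at 4000/well, rested 5 h at 37C, then dosed with DMSO compound solutions (217-fold dilution) for 16 h. CCF4-AM substrate was loaded for 2 h at room temperature, and the 460/530 nm emission ratio was fitted for gain of signal versus DMSO.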

[3] = TOX21_p53_BLA_p4_viability: Viability Assessment in the Tox21 HCT-116 p53 Agonism Beta-lactamase Assay, Phase 4 (AID 2283597);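 further: hits lower the luminescence signal meaning cytotoxicity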
In short: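 4000 HCT116 cells per well; 5 h attachment; compounds from DMSO, 217-fold dilution; 16 h at 37C. Then CCF4-AM, 2 h RT, followed by CellTiter-Glo, 30 min RT, luminescence. Decrease = cytotoxicity.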

[4] = molecular target: Cellular tumor antigen p53 (Homo sapiens) (UniProt P04637); assay: TOX21_p53_BLA_p5_ratio: Tox21 HCT-116 p53 Agonism Beta-lactamase Assay, Ratio, Phase 5 (AID 2283599)
In short: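 HCT-116 p53-bla cells (4000/well) plated 5 h, dosed with compound (217-fold DMSO dilution) for 16 h at 37 C; CCF4-AM substrate 2 h at room temperature. Activity is the 460/530 nm emission ratio (405 nm excitation), fitted in gain-of-signal direction versus DMSO.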

[5] = TOX21_p53_BLA_p5_viability: Viability Assessment in the Tox21 HCT-116 p53 Agonism Beta-lactamase Assay, Phase 5 (AID 2283600)
In short: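 Decreased CellTiter-Glo luminescence denotes lost viability. Exposure: 16 h at 37C, 5% CO2, with compounds from DMSO stocks diluted 217-fold in wells of 4000 cells.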

[6] = molecular target: Cellular tumor antigen p53 (Homo sapiens) (UniProt P04637); assay: TOX21_p53_BLA_p4_ratio: Tox21 HCT-116 p53 Agonism Beta-lactamase Assay, Ratio, Phase 4 (AID 2283601)
In short: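 HCT-116 p53 beta-lactamase reporter cells (4000/well) preincubated 5 h, then compound (217-fold dilution of DMSO stock) for 16 h at 37C. CCF4-AM substrate added 2 h at room temperature; 460/530 nm emission ratio fitted upward versus DMSO.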

[7] = UKN5_HCS_SBAD2_cell_viability: Viability Assessment in the University of Konstanz (UKN) Leist Lab Neurite Outgrowth Assay in human iPSC-derived immature Dorsal Root Ganglia Neurons (UKN5) (AID 2284056; active means hit-call score of the fitted dose curve at least 0.9, where 1 is the maximum; inactive means score below 0.9)
In short: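 iPSC-derived immature peripheral neurons (SBAD2) seeded on Matrigel with CHIR99021, SU5402 and DAPT, dosed 1 h later for 24 h. Viability from Hoechst H-33342 and calcein-AM live staining, high-content imaging; bidirectional fit versus DMSO.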

[8] = UKN5_HCS_SBAD2_neurite_outgrowth: University of Konstanz (UKN) Leist Lab Neurite Outgrowth Assay in human iPSC-derived immature Dorsal Root Ganglia Neurons (UKN5) (AID 2284070; active means hit-call score of the fitted dose curve at least 0.9, where 1 is the maximum; inactive means score below 0.9); conditions: actives raise or lower the signal
In short: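 Neurite area from calcein-AM high-content images after 24 h exposure (staining included), with H-33342 for viability, fitted both directions against DMSO. Cells: thawed immature SBAD2 peripheral neurons, 100.000 cells/cm2, with CHIR99021, SU5402, DAPT; dosing 1 h after seeding.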

[9] = UKN2_HCS_IMR90_neural_migration: University of Konstanz (UKN) Leist Lab Neural Crest Cell Migration Assay in human induced IMR90 Pluripotent Stem Cells (UKN2) (AID 2284204; active means hit-call score of the fitted dose curve at least 0.9, where 1 is the maximum; inactive means score below 0.9); conditions: actives raise or lower the signal
In short: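 Stopper-exclusion migration (cMINC), human iPSC-derived neural crest cells; N2-S + EGF/FGF; compound added 24 h post-stopper removal, 24 h exposure. Readout: calcein-AM/Hoechst 30 min, HCS fluorescence imaging; bidirectional fitting, DMSO baseline.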

[10] = UKN4_HCS_LUHMES_neurite_outgrowth: University of Konstanz (UKN) Leist Lab Neurite Outgrowth Assay in human LUHMES cells (UKN4) (AID 2284206; active means hit-call score of the fitted dose curve at least 0.9, where 1 is the maximum; inactive means score below 0.9); conditions: actives raise or lower the signal
In short: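 After 24 h compound treatment beginning shortly after replating of 2-day-differentiated LUHMES cells, calcein-AM and H-33342 live staining allowed high-content imaging of neurite area and viability. Fitted bidirectionally against DMSO.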

[11] = UKN4_HCS_LUHMES_cell_viability: Viability Assessment in the University of Konstanz (UKN) Leist Lab Neurite Outgrowth Assay in human LUHMES cells (UKN4) (AID 2284232; active means hit-call score of the fitted dose curve at least 0.9, where 1 is the maximum; inactive means score below 0.9)
In short: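 Viability was read by high-content imaging of calcein-AM/H-33342-stained cells after 24 h toxicant exposure, staining included. Cells: human LUHMES on day 2 of dopaminergic differentiation, dosed shortly after attachment; DMSO baseline, bidirectional curve fitting.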

[12] = UKN2_HCS_IMR90_cell_viability: Viability Assessment in the University of Konstanz (UKN) Leist Lab Neural Crest Cell Migration Assay in human induced IMR90 Pluripotent Stem Cells (UKN2) (AID 2284233; active means hit-call score of the fitted dose curve at least 0.9, where 1 is the maximum; inactive means score below 0.9;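 further: cells exposed to compound for 24 h after a 24 h migration phase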)
In short: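 Viability read as calcein-AM fluorescence by high-content imaging, Hoechst co-stain, 30 min. Human iPSC (IMR90) neural crest cells had migrated 24 h into stopper-defined gaps before 24 h chemical exposure. Fitted bidirectionally relative to DMSO.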

[13] = molecular target: PGR (gene 5241) (UniProt P06401); assay: TOX21_PR_BLA_Followup_Agonist_ratio: Tox21 HEK293 Progesterone Receptor (PR) Agonism Beta-lactamase Follow-Up Assay, Ratio (AID 2283933)
Chain of PGR (gene 5241) (P06401 whole entry, looked up): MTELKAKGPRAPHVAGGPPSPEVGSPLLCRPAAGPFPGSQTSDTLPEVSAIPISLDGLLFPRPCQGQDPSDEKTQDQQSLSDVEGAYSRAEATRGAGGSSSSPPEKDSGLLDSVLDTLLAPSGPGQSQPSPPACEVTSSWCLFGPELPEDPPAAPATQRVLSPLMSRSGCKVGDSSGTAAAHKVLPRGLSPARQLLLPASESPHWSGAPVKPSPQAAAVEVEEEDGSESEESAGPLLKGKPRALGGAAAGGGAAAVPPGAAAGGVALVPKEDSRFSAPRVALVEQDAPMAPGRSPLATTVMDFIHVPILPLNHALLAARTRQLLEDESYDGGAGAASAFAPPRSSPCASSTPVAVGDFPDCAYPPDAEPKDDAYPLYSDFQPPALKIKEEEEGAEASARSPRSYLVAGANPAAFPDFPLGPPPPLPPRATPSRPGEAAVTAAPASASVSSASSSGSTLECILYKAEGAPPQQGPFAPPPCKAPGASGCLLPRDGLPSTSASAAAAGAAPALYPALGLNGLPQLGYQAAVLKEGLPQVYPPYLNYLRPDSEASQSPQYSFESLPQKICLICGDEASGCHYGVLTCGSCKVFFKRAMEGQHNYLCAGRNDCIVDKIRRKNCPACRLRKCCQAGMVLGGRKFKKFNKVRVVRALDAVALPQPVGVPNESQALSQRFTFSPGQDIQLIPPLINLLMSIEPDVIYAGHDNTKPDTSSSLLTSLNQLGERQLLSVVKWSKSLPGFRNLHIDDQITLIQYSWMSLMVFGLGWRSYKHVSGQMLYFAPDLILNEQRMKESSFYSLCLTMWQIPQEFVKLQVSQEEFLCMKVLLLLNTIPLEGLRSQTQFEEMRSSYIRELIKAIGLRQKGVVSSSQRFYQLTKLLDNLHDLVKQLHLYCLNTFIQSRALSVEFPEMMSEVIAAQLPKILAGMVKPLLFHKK
In short: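 Beta-lactamase reporter readout: ratio of cleaved (ch2) to uncleaved (ch1) substrate after 2 h room-temperature loading, following 16 h compound exposure at 37C. Cells were PR-UAS-bla HEK293T in 2% charcoal-stripped FBS medium. Viability was multiplexed by CellTiter-Glo.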

[14] = molecular target: PGR (gene 5241) (UniProt P06401); assay: TOX21_PR_BLA_Followup_Antagonist_ratio: Tox21 HEK293 Progesterone Receptor (PR) Antagonism Beta-lactamase Follow-Up Assay, Ratio (AID 2283934);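 further: PR-UAS-bla HEK293T cells stimulated with 1 nM R5020 agonist for 16 hr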
In short: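 Readout is the blue/green (ch2/ch1) substrate cleavage ratio after 2 hours at room temperature, following 16 hr co-treatment of PR-bla HEK293T cells with compound and 1nM promegestone. Multiplexed CellTiter-Glo viability flags cytotoxicity; DMSO baseline.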

[15] = TOX21_PR_BLA_Followup_Agonist_viability: Viability Assessment in the Tox21 HEK293 Progesterone Receptor (PR) Agonism Beta-lactamase Follow-Up Assay (AID 2283935);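 further: signal loss means lower viability so actives are cytotoxic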
In short: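 Run multiplexed with the beta-lactamase FRET read, this endpoint measures ATP by CellTiter-Glo luminescence (30 min, room temperature). PR-UAS-bla HEK293T cells received compound 6 hr after plating and were then incubated 16 hr at 37C in 2% stripped serum.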

[16] = TOX21_PR_BLA_Followup_Antagonist_viability: Viability Assessment in the Tox21 HEK293 Progesterone Receptor (PR) Antagonism Beta-lactamase Follow-Up Assay (AID 2283936);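 further: cells exposed to compound with R5020 agonist for 16 h; hits lower the luminescence signal meaning cytotoxicity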
In short: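 PR-UAS-bla HEK293T cells in medium with 2% charcoal-stripped FBS were treated with compounds plus R5020 for 16 hr at 37C. After the beta-lactamase read, CellTiter-Glo was added to the same wells and luminescence read after 30 min at room temperature.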

[17] = molecular target: PGR (gene 5241) (UniProt P06401); assay: TOX21_PR_LUC_Followup_Agonist: Tox21 HEK293 Progesterone Receptor (PR) Agonism Luciferase Follow-Up Assay (AID 2283937; active means hit-call score of the fitted dose curve at least 0.9, where 1 is the maximum; inactive means score below 0.9)
In short: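 Agonism scored as luciferase induction over DMSO, read by ONE-Glo after 30 min at RT. Compounds were incubated 16 h at 37C on HEK293-PR-A-luc cells (3,000/well, pre-plated 5 h) previously grown 5 days in charcoal-stripped serum.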

[18] = molecular target: PGR (gene 5241) (UniProt P06401); assay: TOX21_PR_LUC_Followup_Antagonist: Tox21 HEK293 Progesterone Receptor (PR) Antagonism Luciferase Follow-Up Assay (AID 2283938);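 further: curve fitted upward as signal gain over DMSO baseline despite antagonist label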
In short: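 HEK293-PR-A-luc cells, 3,000/well, preincubated 5 h at 37C before compound addition in DMSO; 16 h compound exposure at 37C. ONE-Glo luciferase luminescence read after 30 min at room temperature, fitted relative to DMSO baseline.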

[19] = TOX21_PR_LUC_Followup_Agonist_viability: Viability Assessment in the Tox21 HEK293 Progesterone Receptor (PR) Agonism Luciferase Follow-Up Assay (AID 2283941);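 further: loss of signal means cytotoxicity so actives lower viability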
In short: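 Cytotoxicity counter-readout in the PR-A luciferase reporter line HEK293, with 16 h compound exposure at 37C after cells were cultured in charcoal-stripped serum. Cellular ATP quantified by CellTiter-Glo luminescence.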

SMILES	outcome [1]	outcome [2]	outcome [3]	outcome [4]	outcome [5]	outcome [6]	outcome [7]	outcome [8]	outcome [9]	outcome [10]	outcome [11]	outcome [12]	AC50 [13]	outcome [14]	outcome [15]	outcome [16]	AC50 [17]	outcome [18]	outcome [19]
O=[N+]([O-])c1ccc(CCl)cc1	inactive	inactive	inactive	inactive	inactive	inactive	–	–	–	–	–	–	–	–	–	–	–	–	–
CNC(C)Cc1ccc2c(c1)OCO2 (centres undefined)	inactive	inactive	inactive	inactive	–	–	inactive	inactive	inactive	inactive	inactive	inactive	–	–	–	–	–	–	–
C#C[C@]1(O)CC[C@H]2[C@@H]3CCC4=CC(=O)CCC4=C3C=C[C@@]21CC	inactive	inactive	inactive	inactive	inactive	inactive	–	–	–	–	–	–	144 nM (active)	inactive	inactive	inactive	1.56 nM (active)	inactive	inactive
